Results as given in PubChem BioAssay AID2177 (The Scripps Research Institute Molecular Screening Center, 2009).
Hit rate of the full screen: of about 320,000 compounds, about 1,200 (0.38%) were called active. The list comes from a sample in which actives are over-represented; it also holds similar structures and randomly drawn compounds. Unmarked numbers belong to inactive results.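 Rule for the calls: active = inhibition above the screen-wide mean plus 3 SD, limit set per campaign (cut at about 26% in these data); inactive = the rest.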

Each compound was assayed against Acyl-protein thioesterase 2 (Homo sapiens) (UniProt O95372) (assay: LYPLA2 inhibitors, primary screen, counter-screen for PME1 inhibitor project, biochemical, fluorescence polarization, FP-Rh probe ABPP (AID 2177;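 note: 0% = LYPLA2 with DMSO and 100% = wells lacking LYPLA2 enzyme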)). Conditions: recombinant LYPLA2, FP-Rh probe fluorescence polarization; at 5.9 µM; hits give high values.
Acyl-protein thioesterase 2 (Homo sapiens), sequence (O95372 whole entry, looked up): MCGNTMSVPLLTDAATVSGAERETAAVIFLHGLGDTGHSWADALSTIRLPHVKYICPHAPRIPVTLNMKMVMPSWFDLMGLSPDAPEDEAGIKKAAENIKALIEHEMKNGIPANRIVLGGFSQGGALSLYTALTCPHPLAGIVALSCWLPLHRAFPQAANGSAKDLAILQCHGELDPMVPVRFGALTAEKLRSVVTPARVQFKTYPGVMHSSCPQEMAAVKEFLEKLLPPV

Row | SMILES | inhibition
1 | CCC1CCCCN1C(=O)CSc1nc2c(c(=O)n(C)c(=O)n2C)n1C (configuration not stated) | 1.22%
2 | CCOc1ccc(C(=O)NC(=S)Nc2ccc(NC(=O)C(C)C)cc2)cc1[N+](=O)[O-] | 19.4%
3 | Cc1nn(Cc2ccccc2)c(C)c1CNC(=O)c1ccc(F)c(S(=O)(=O)N2CCOCC2)c1 | 29.7% (active)
4 | CCN(CC)C(=O)CSc1nnc(C2CCCCC2)o1 | 6.58%
5 | O=C(CCCN1C(=O)C2C3C=CC(C3)C2C1=O)N1CCN(c2ccccc2)CC1 (configuration not stated) | -3.87%
6 | CCOC(=O)N1CCN(S(=O)(=O)c2ccc3c(c2)C(C)C(=O)N3)CC1 (configuration not stated) | -2.51%
7 | O=S(=O)(Nc1ccc2[nH]ncc2c1)c1ccccc1Cl | -3.28%
8 | CCOC(=O)c1c(-c2ccccc2)oc2ccc(OCC(=O)NN)cc12 | -13%
9 | Nc1nnc(SCC(=O)NC2CCCc3ccccc32)s1 (configuration not stated) | -1.96%
10 | CCC(C)CCN1CCN=C1N(C)C (configuration not stated) | 8.55%
11 | O=c1[nH]c2cccnc2n1-c1ccc([N+](=O)[O-])cc1 | 0.99%
12 | O=C(CCCC(=O)N1CCN(c2cccc(Cl)c2)CC1)c1ccccc1 | 24.1%
13 | CN(CCc1ccccn1)C(=O)c1ccc(OC2CCN(CCc3ccccc3)CC2)cc1 | 33.7% (active)
14 | CN1CCN(c2ccc(S(=O)(=O)N3CCOCC3)cc2NC(=O)CCc2ccccc2)CC1 | 6.09%
15 | Cc1ccccc1OCC(O)CN1CCN(c2ccccn2)CC1 (configuration not stated) | -3.92%
16 | COc1ccccc1C(=O)NC(CCSC)C(=O)NNC(=O)c1ccccc1C (configuration not stated) | -3.19%
17 | COC(=O)c1sc(=S)n(-c2ccc(Cl)cc2)c1C | 1.95%
18 | CCCC(=O)N(CCc1ccccc1)Cc1nc2ccccc2c(=O)[nH]1 | -5.43%
19 | CCc1ccc(C2C(C#N)=C(N)Oc3n[nH]c(CC(=O)OC)c32)cc1 (configuration not stated) | 5.23%
20 | COc1ccc(NC(=O)CN2C(=O)COc3ccc(S(=O)(=O)N4CCOCC4)cc32)cc1 | 7%
21 | CC(=O)Nc1ccc(N2C(=O)CCC2=O)cc1C | 2%
22 | CN(CCC(=O)Nc1cc(S(=O)(=O)N(C)C)ccc1Cl)CC(=O)Nc1ccc(F)cc1 | -4.23%
23 | O=C1C=C(c2cccc(Cl)c2)C[C@@H](c2ccc(F)cc2)C1 | 0.27%

Row | SMILES | inhibition
24 | CCOc1ccc(NC(=O)CN(C)C(=O)CCSc2ccc(F)cc2)cc1OCC | 6.29%
25 | Cc1c(C)c2ccc(OCC(=O)N3CCN(c4cccc(Cl)c4)CC3)cc2oc1=O | 49.8% (active)
26 | COc1ccc(N2CCN(C(=O)c3ccc4c(Cl)c5c(nc4c3)CCCC5)CC2)cc1 | 7.7%
27 | COc1ccc(-c2cc(C(=O)N3CCN(c4ccc(F)cc4)CC3)no2)cc1 | 8.33%
28 | COC(=O)c1cccc(-n2[nH]nnc2=S)c1 | -1.32%
29 | O=C(O)c1ccc(/C=N/NC(=S)NCc2ccccc2)cc1 | -7.47%
30 | N#CCc1ccc(OC(=O)c2cccnc2)cc1 | -0.53%
31 | CCCn1c(NC(=O)C23CC4CC(CC(O)(C4)C2)C3)nc2ccccc21 | -2.06%
32 | COCCc1nn2c(=O)cc(COC(=O)c3cc(OC)c(OC)c(OC)c3)nc2s1 | 7.86%
33 | COc1ccc(NC(=O)c2ccccc2[N+](=O)[O-])cc1OC | -0.83%
34 | O=C(CCN1CCCO1)N1CCCC(N2CCN(c3cccc(C(F)(F)F)c3)CC2)C1 (configuration not stated) | 4.25%
35 | CC(=O)Nc1ccc(NC(=O)CN2C(=O)COc3ccc(S(=O)(=O)N4CCCCC4)cc32)cc1 | -8.84%
36 | O=c1[nH]n(-c2ccc([N+](=O)[O-])cc2)c(=O)c2ccccc12 | 33.6% (active)
37 | CCOc1ccc(C(=O)NC(=S)Nc2ccc(N3CCOCC3)c(Cl)c2)cc1[N+](=O)[O-] | 26.8% (active)
38 | CCCCCCOc1ccc(OC(=O)c2cccnc2)cc1 | 49.8% (active)
39 | CC(=O)c1cc2c(cc1N)OCO2 | -2.04%
40 | COc1ccc(NC(=O)COC(=O)c2ccc(NS(=O)(=O)/C=C/c3ccccc3)cc2)cc1 | -12%
41 | CCC(Cc1ccccc1)NS(=O)(=O)c1ccc2c(c1)NC(=O)CS2 (configuration not stated) | 1.66%
42 | O=C(Cc1ccccn1)c1ccc(O)cc1O | -2.59%
43 | Cc1onc(C(=O)Nc2ccc3c(c2)OCO3)c1[N+](=O)[O-] | 7.4%
44 | Oc1ccc(N=Cc2c(O)ccc3ccccc23)cc1 | 32.3% (active)
45 | CC(=O)N1c2ccc(S(=O)(=O)N3CCC(C(=O)NC4CCCC(C)C4C)CC3)cc2CC1C (configuration not stated) | -4.4%
46 | N#CCSc1nn(-c2ccc(F)cc2)c(=S)s1 | -7.24%

Row | SMILES | inhibition
47 | O=C(c1ccc(F)c(S(=O)(=O)N2CCOCC2)c1)N(CCc1ccccc1)Cc1ccccc1 | 5.14%
48 | COc1cccc(N(C(=O)c2ccn[nH]2)C2(C(=O)Nc3c(C)cccc3C)CCCCC2)c1 | -1.38%
49 | CC(C)OCCCNC(=O)CN1C(=O)/C(=C/c2ccccc2F)Oc2ccccc21 | -0.43%
50 | O=S(=O)(/N=C(/Nc1ccccc1)c1ccccc1)c1cccs1 | 1.19%
51 | COc1ccc(N2CC(C(=O)NCCN3C(=O)S/C(=C\c4cccnc4)C3=O)CC2=O)c(OC)c1 (configuration not stated) | 57.6% (active)
52 | Cc1ccccc1Cn1c2ccccc2c2cnn(CC(=O)NCc3ccco3)c(=O)c21 | -21%
53 | CCc1ccc(NC(=O)c2ccc(Cn3cc([N+](=O)[O-])cn3)cc2)cc1 | 32% (active)
54 | COc1cccc(-c2nc(CS(=O)CC(=O)NCc3ccc(F)cc3)c(C)o2)c1 (configuration not stated) | 10.6%
55 | CCC(CC)COC(=O)C1=C(C)NC(=O)NC1c1ccc([N+](=O)[O-])cc1 (configuration not stated) | 28.8% (active)
56 | N#Cc1ccc(OCc2nnc(-c3ccc([N+](=O)[O-])cc3)o2)cc1 | 32.3% (active)
57 | Nc1[nH][nH]c(=O)c1N=Nc1ccc2c(c1)OCO2 | 28.4% (active)
58 | Cn1nc(C(F)(F)F)c(C(=O)Nc2cccc(C(F)(F)F)c2)c1SCc1ccc(Cl)cc1 | -39.3%
59 | Cc1cc(SCC(=O)NCCN2C(=O)CSC2=O)nc2ccccc12 | -4.03%
60 | COc1ccc(N2CCN(C(=O)COc3ccc4c(C)cc(=O)oc4c3)CC2)cc1 | 11.7%
61 | COc1cccc(NC(=O)c2ccc(Cn3cc([N+](=O)[O-])cn3)o2)c1 | 4.62%
62 | O=C(COc1ccc(Cl)cc1)N1CCN(S(=O)(=O)c2ccc(Cl)cc2)CC1 | -0.85%
63 | CCN(C(=O)C1CCCN(c2nc(-c3ccc(OC)cc3)no2)C1)c1ccc(OC)cc1 (configuration not stated) | 1.52%
64 | O=c1c(-c2ccc3c(c2)OCCO3)c(C(F)(F)F)oc2cc(O)cc(O)c12 | 3.69%
65 | COC(=O)c1ccc(S(=O)(=O)N(CCO)Cc2ccccc2)n1C | 7.11%
66 | COc1ccc(NC(=O)CC2SC(N3CCCCC3)=NC2=O)cc1OC (configuration not stated) | -2.51%
67 | COCCOC(=O)C1=C(C)NC(=O)NC1c1ccc(Cl)cc1 (configuration not stated) | 3.24%
68 | CN(C)CCCn1c(SCc2ccc(Cl)cc2)nnc1-c1ccncc1 | 2.66%
69 | Cc1ncc([N+](=O)[O-])n1CCOC(=O)c1ccc(Br)cc1 | 4.52%

Row | SMILES | inhibition
70 | O=C(c1cccs1)C1C(c2ccc(Br)cc2)NC(=S)NC1(O)C(F)(F)F (configuration not stated) | -1.56%
71 | Cc1nc([N+](=O)[O-])cn1CC(=O)Nc1ccc(Cl)cc1 | 35.7% (active)
72 | COc1ccccc1N1CC(C(=O)NCCN2C(=O)S/C(=C\c3cccnc3)C2=O)CC1=O (configuration not stated) | 1.85%
73 | N#Cc1cc([N+](=O)[O-])ccc1Oc1cccc(/C=N/NC(=O)c2ccc(Cl)cc2)c1 | 36.9% (active)
74 | COc1ccccc1C(=O)NC(CCSC)C(=O)N1CCN(C(C)=O)CC1 (configuration not stated) | -2.46%
75 | CCc1nnc(NC(=O)CSc2nnnn2-c2cccc(C(C)=O)c2)s1 | 0.16%
76 | Cc1[nH]c2ccccc2c1C(=O)C(C)Sc1nnc(C2CC2)o1 (configuration not stated) | 1.82%
77 | Cn1c(=O)cc(OCCCC(=O)N2CCN(Cc3ccc4c(c3)OCO4)CC2)c2ccccc21 | 9.58%
78 | COc1ccc(CC(=O)Nc2nc(-c3ccc(F)c(F)c3)cs2)cc1OC | -13.7%
79 | O=C(c1cc(-c2ccc(F)cc2)on1)N1CCN(c2ccc(F)cc2)CC1 | 8.86%
80 | COc1ccc2c(c1)C=CC1(O2)N(CCO)c2ccccc2C1(C)C (configuration not stated) | -20.1%
81 | O=C(Nc1ccc(N2CCN(C(=O)c3ccccc3)CC2)c(Cl)c1)c1cccnc1 | 27.9% (active)
82 | O=C(Nc1cccc2ccccc12)N1CCN(Cc2ccc3c(c2)OCO3)CC1 | 1.22%
83 | CCN(CC(=O)Nc1ccccc1OC)C(=O)CC1CC2CCC1C2 (configuration not stated) | 4.24%
84 | CCOc1ccccc1N1CCN(C(=O)c2ccc3[nH]c(C)c(C)c3c2)CC1 | -3.51%
85 | COc1ccc(N2CCN(C(=O)c3ccc(N4CCCCS4(=O)=O)cc3)CC2)cc1 | 63% (active)
86 | CCOC(=O)N1CCN(c2c(NCCN3CCN(c4ccccc4F)CC3)c(=O)c2=O)CC1 | 1.74%
87 | Cc1cc(C)c(S(=O)(=O)N2CCC(C(=O)OCc3c(C)noc3C)CC2)c(C)c1 | 5.23%
88 | CC(=O)N1c2ccc(S(=O)(=O)N3CCC(C(=O)N4CCN(c5ccccc5)CC4)CC3)cc2CC1C (configuration not stated) | 58% (active)
89 | COc1cnn(-c2ccc([N+](=O)[O-])cc2)c(=O)c1Cl | 6.75%
90 | O=C(Nc1ccncc1)c1ccccc1[N+](=O)[O-] | 2.96%
91 | N#Cc1ccc(C2=CC(=O)C[C@H](c3ccc(Cl)cc3)C2)cc1 | 43.3% (active)
92 | COc1ccc(C2(CNC(=O)C(c3ccccc3)c3ccccc3)CCOCC2)cc1OC | 0.76%
